The values that follow come from ChEMBL document CHEMBL4513146, “CO-ADD screening of Karazin Kharkiv National University (Ukraine) compounds”.

Assay [1] concerns Staphylococcus aureus. The conditions noted are these: Concentration 32 ug.mL-1;; ASSAY_TEST Inhibition of Bacterial Growth; detection method Absorption (OD600); MEDIA CAMHB; plate type 384well; NBS; CORNING #3640; time 18 hr.
Assay [2] concerns Escherichia coli. Particulars: Concentration 32 ug.mL-1;; ASSAY_TEST Inhibition of Bacterial Growth; detection method Absorption (OD600); MEDIA CAMHB; plate type 384well; NBS; CORNING #3640; time 18 hr.

Molecules are shown by their SMILES. Measured potencies and affinities stand elsewhere.

Consider `CSc1cccc(NC(=O)Cn2nc3c4c5c(sc4ncn3c2=O)CCCC5)c1`, for which the Inhibition in assay [1] is -8.02%; in assay [2], -9.58%.

In the case of `COc1ccc(-c2cc3c4nnc(CCC(=O)N5CCN(c6ccccc6F)CC5)n4ccn3n2)cc1`, the Inhibition in assay [1] amounted to 13.19%; in assay [2], 1.66%.

As for `COc1ccc(C)cc1NC(=O)Cn1nc2c3cc(-c4ccc(C)c(C)c4)nn3ccn2c1=O`, the Inhibition in assay [1] was 0.65%; in assay [2] it was -4.8%.

Regarding `CCc1nnc2c(=O)n(CC(=O)Nc3ccc(C(C)C)cc3)c3ccccc3n12`, the Inhibition in assay [1] is recorded as 12.36%; in assay [2], 0.11%.

As to `CSc1cccc(NC(=O)Cn2nc3c(Sc4ccccc4)nccn3c2=O)c1`, the figures for the Inhibition in assay [1] and in assay [2] were -5% and -10.44%, respectively.

For the molecule `CC(C)c1nnc2c(SCC(=O)Nc3ccc(Cl)cc3C(F)(F)F)nc3ccccc3n12`, the results for the Inhibition in assay [1] and in assay [2] were 2.01% and -15.72%, respectively.

As to `CCOc1ccc(-n2ccn3c(SCC(=O)c4ccc(C)cc4)nnc3c2=O)cc1`, the Inhibition in assay [1] was 16.97%; in assay [2], -1.19%.

On to `COc1ccc(NC(=O)Cn2nc3nc(Nc4ccc(F)cc4)ccn3c2=O)cc1F`, for which the Inhibition in assay [1] is recorded as -2.83%; in assay [2], -10.06%.

Turning to `Cc1ccc(-c2cc3c4nnc(CCC(=O)N5CCN(c6ccccc6F)CC5)n4ccn3n2)cc1C`, the results for the Inhibition in assay [1] and in assay [2] were -1.08% and -5.39%, respectively.

On to `CCc1nnc2c(S(=O)(=O)N(Cc3ccc(F)cc3)c3cccc(Cl)c3)cccn12`, for which the Inhibition is recorded as 8.4% in assay [1] and -8.07% in assay [2].

In the case of `Cc1ccc(NC(=O)Cn2nc3c(N4CCOCC4)nccn3c2=O)cc1Cl`, the figures for the Inhibition in assay [1] and in assay [2] were 10.97% and 1.83%, respectively.

In the case of `COc1cc(OC)c(NC(=O)Cn2nc3ccc(-c4ccc(C)c(C)c4)nn3c2=O)cc1Cl`, the values for the Inhibition in assay [1] and in assay [2] were 2.47% and -7.33%, respectively.

Take `O=c1c2sccc2n2c(SCc3cccc(C(F)(F)F)c3)nnc2n1Cc1cccs1`: the Inhibition was 3.6% in assay [1] and -11.21% in assay [2].

For `Cc1ccc(Sc2nccn3c(=O)n(CC(=O)N4CCN(c5ccc(F)cc5)CC4)nc23)c(C)c1`, the Inhibition in assay [1] is -13.09%; in assay [2] it was -20.44%.

For `Cc1ccc(-c2cc3c4nn(CC(=O)Nc5ccccc5Cl)c(=O)n4ccn3n2)cc1`, the Inhibition in assay [1] is recorded as 2.52%; in assay [2], -6.02%.

Take `CC(C)c1ccc(NC(=O)Cn2nc3c(SCc4ccccc4)nccn3c2=O)cc1`: the figures for the Inhibition in assay [1] and in assay [2] were 1.97% and -7.26%, respectively.

Consider `COc1ccc(CNC(=O)Cn2nc3c(Sc4ccc(C)cc4C)nccn3c2=O)cc1`, for which the Inhibition in assay [1] was 6.57%; in assay [2] it was -1.79%.

On to `O=C(CSc1nnc2c(=O)n(-c3ccc(F)cc3)ccn12)N1CCN(c2ccccc2F)CC1`, for which the results for the Inhibition in assay [1] and in assay [2] were 14.78% and -0.33%, respectively.

Turning to `O=C(CCc1nnc2c(N3CCCCC3)nc3ccccc3n12)NCCc1ccc(Cl)cc1`, the Inhibition came out at 11.18% in assay [1] and 0.17% in assay [2].

For `Cc1ccc(Sc2nccn3c(=O)n(CC(=O)Nc4cccc(Br)c4)nc23)c(C)c1`, the Inhibition is given as -7.2% in assay [1] and -13.08% in assay [2].

In the case of `COc1cccc(-n2ccn3c(SCC(=O)Nc4ccc5c(c4)OCCO5)nnc3c2=O)c1`, the Inhibition is 11.59% in assay [1] and -2.35% in assay [2].

Consider `O=C(Cn1nc2c(SC3CCCCC3)nccn2c1=O)Nc1ccc(Br)cc1`, for which the Inhibition in assay [1] is reported as 7.56%; in assay [2], -4.82%.

As to `Cc1cccc(Oc2nccn3c(=O)n(CC(=O)Nc4ccccc4C(F)(F)F)nc23)c1C`, the Inhibition in assay [1] worked out at 14.33%; in assay [2], 3.1%.

Turning to `Cc1c(Cl)cccc1-n1ccn2c(=O)n(Cc3ccc(Cl)cc3)nc2c1=O`, the Inhibition in assay [1] is listed as 9.17%; in assay [2] it was -7.56%.

`COc1cc(NC(=O)Cn2nc3ccc(SC4CCCCC4)nn3c2=O)cc(OC)c1`: the Inhibition is -2.94% in assay [1] and -6.19% in assay [2].

Regarding `COc1ccc(-c2cc3c4nnc(CCC(=O)NCCc5ccccc5)n4ccn3n2)cc1`, the Inhibition turned out to be 6.36% in assay [1] and 2.69% in assay [2].

As for `COC(=O)c1ccc(NC(=O)Cn2nc3c(Oc4cccc(OC)c4)nccn3c2=O)cc1`, the Inhibition was 10.83% in assay [1] and -2.01% in assay [2].

Take `O=C(Cn1nc2c3cc(-c4ccc(Cl)cc4)nn3ccn2c1=O)Nc1ccc(F)cc1`: the Inhibition in assay [1] was 7.29%; in assay [2] it was 4.85%.

As to `O=C(Cn1nc2c(SCc3ccccc3)nccn2c1=O)NCc1ccc(Cl)cc1`, the Inhibition in assay [1] is -0.34%; in assay [2] it was -19.62%.

As to `Cn1c(=O)c2ccc(C(=O)NC3CCCC3)cc2n2c(SCC(=O)Nc3cc(F)ccc3F)nnc12`, the Inhibition in assay [1] was 8.34%; in assay [2] it was -3.62%.

In the case of `N#CCn1nc2n(CCC(=O)NC3CCCCC3)c(=O)c3ccccc3n2c1=O`, the Inhibition in assay [1] is listed as 8.56%; in assay [2] it was 0.43%.

As to `O=c1n(Cc2nc(-c3ccc(OC(F)(F)F)cc3)no2)nc2ccc(-c3ccccc3)nn12`, the Inhibition is given as -0.65% in assay [1] and -5.47% in assay [2].

A word on the Inhibition: it is the change of the read-out against control, counted positive when it falls.
